In all, about 25,000 sequences were measured (“ln(normalized median fluorescence intensity)”: median about 7.1, highest 2% from about 10 on). This excerpt belongs to a sample that is enriched for the highest values.
These sequences were tested on PfSIP2 AP2 domain 1 (GST-tagged) (assay: gcPBM binding intensity (ln(normalized median fluorescence intensity)); higher = stronger DNA binding).
Method in brief: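 An Agilent 4 × 180k array of primer-extended double-stranded 36-bp intergenic genomic probes, with negative controls, was incubated for 1 h with GST-tagged P. falciparum DNA-binding domains expressed in E. coli. Alexa488 anti-GST antibody detected bound protein, scanned at 488 nm. Binding intensity is the highest Masliner-normalised natural-log median intensity across replicate spots of either probe orientation.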

Sequence | gcPBM binding intensity (ln)
ATATATTTTTATGTAGTGCATTTAAATAATAAATGC | 8.42
AAAAAAAAAAAAAACACACAGAACAATATATAAATA [CACACA_site982] | 7.11
AAAAAAAAAAATATATTATTTTACTTGTTTATTTTA [CACACA_negctrl_site1447] | 6.68
ATTATAAAAATATCGTGTACATATTTTTTAAAATAA [XGTACX_site5072] | 7.12
GACTGAACAACATAATGTACATTTATAAGTATATAT [XGTACX_site3813] | 7.15
TGTGCACATAATTAGTGTACATTTTTTATTTAGACA [XGTACX_site317] | 10.9
CCTTTCCTTTTATAAGTGCATATAACAAATGTATAC [GTGCAC_site9872] | 8.88
AAATATTCATAGTATACACACATTTATTTATAACCA [CACACA_site6502] | 6.9
CATATAAATAGACACACACACACATATAAATAAATA [CACACA_site7156] | 7.23
TATATATATTTTATATGTACGTATGGAACAATATGA [XGTACX_site8167] | 7.38
CGAGCAAGACGGGGTGCACACAAACTAATATGCCGA [CACACA_site7936] | 12.1
TATTTATAAATATGTGTGCACAATTTATTTTATAAT | 9.67
GAAAGAAGCATAAATGTACACACATATTTATATATT [CACACA_site8368] | 7.04
TATATTATATATATACTGCACTGTTTTACAAAATTA | 8.44
ATACACACAGCCTAAACATGCATATAGAAAAAAGAA [TGCATGCA_site1028] | 7.4
ATAAATTCTATGTATACACACATATATAATATATAT [CACACA_site2689] | 7.26
ATTAAAAATATAGTCACACATACACCCATATATATT [CACACA_site5394] | 6.92
TTTTAAGGTGTGAAGGTGCAAAAAGGTAAATAGGAA | 10.8
AAATTAAATAAATTTACACACTAAAAATTACATATA [CACACA_site1054] | 6.88
AGGATTATATATTAATGTACCCGCGTTAATTTTTTT [XGTACX_site2878] | 6.82

Sequence | gcPBM binding intensity (ln)
TGCATTTTACTTGTTACACACATATAAAATTAACCA [CACACA_site7387] | 7.11
TATGAATGGTTAAGTACACACATATTAAGATATGTA [CACACA_site5852] | 6.99
AAATGTAATAATAAATGTACAAACATATATATGTAT [XGTACX_site8718] | 6.94
ACATATGGCACATATGTACACACGTATAGATAATAT [CACACA_site2024] | 7.19
ATTATGCACCAACACACACACACACCCCTAAAAAAT [CACACA_site2568] | 10.8
CCATAGATATTTTATACACACATATAATATATTAAT [CACACA_site373] | 7.17
TTATTTATTTATATAGTGCAATAAACACATAAATAG | 8
TATCATGTTTTTATGGTGCATGAAATCACACATTGA | 9.32
ATCATTTGCATACGCACACACACATAAAAAGAAAAA [CACACA_site355] | 7.54
TTTTTTTTTTTTTTGTGTACATATAATGCACATTAT [XGTACX_site6505] | 8.07
AAAATGTATATTGGCGCATGTAAACAAATACTATAC [TGCATGCA_site385] | 7.13
TATGTGTATTTATTTGCATGTTGGTTGTATTTTTTC [TGCATGCA_site479] | 6.93
TGTGCGGAAATAAGTGCACACATAGATATCTGTATT [CACACA_site5935] | 10.9
ATTTATATTACCCTTGCATGTAGGTGCAATTTTTTT [TGCATGCA_site757] | 11
TTTTTTGTTAAACCGGTGCATATAAATATATATATA [GTGCAC_site9989] | 9.54
TTTATTAATAATTATACACACATATAAAATGAATAA [CACACA_site1359] | 7.01
AATTATGCACAAATCACACATATAAAATAAAAAGTG [CACACA_site4474] | 7.87
AAAAATTTAATTATTTGTACATAAAATACATTTCTG [XGTACX_site791] | 6.81
ATATATAACGTGCACACACACATTTACGTATGAATA [CACACA_site6948] | 10.4
AGCAAAACAAAAAAATTAAAATTAACATATAATCAT [GTGCAC_negctrl_site393] | 6.7

Sequence | gcPBM binding intensity (ln)
ACAAAAAAAAACGTGGTGCATTAATAATATTGTATA [GTGCAC_site9469] | 10.3
AAAAAAAAAAAAAACACACACATGCACATCATATTA [CACACA_site4467] | 7.43
TTGACAGGAACGTTGGTGCACGTACTGTTTTTCTTT [GTGCAC_site9389] | 10.7
TTTCATATATATGAAACACACAAAGGAAAAAAAATT [CACACA_site4144] | 7.23
ACAAAATTTACAAAATGTACAAAATATACAAAATAT [XGTACX_site6465] | 6.99
AATGATATATTTAAATGTACACATGAAATATAATAT [XGTACX_site2678] | 7.06
TATGTATTAATGAGAACATGCAAAATAATAAACAAT [TGCATGCA_site362] | 7.24
AATAAGTAACAAAATACACACATATAGGTAATTATA [CACACA_site6949] | 6.83
ATAAAAATAAAAAGTGTGCACACAAAAATATATATA [GTGCAC_site9931] | 8.78
TAAGTATATTTCTGCACACAAAAAAAAAAACCAAAA [CACACA_site4056] | 7.18
TTCTATTTTTTAAAAGTGCATATTATAAATATATAT | 9.04
ATAGTTTAATTTATATGTACATATAATATTGATTTG [XGTACX_site7520] | 7.29
TTTTTTTTTAATAAAATTATAATAAATATGAAATTA [XGTACX_negctrl_site369] | 6.67
AATGTAGAAATGGGTGCACACACATATATAATATAT [CACACA_site8799] | 11.7
GGTAGAAAATCAGTTAAACACACACCGAAAAAAAAA [CACACA_site8934] | 7.24
AGGTGCAAAAATAAAACATGCAAAAATAAAAATGAA [TGCATGCA_site502] | 9.93
TTATAATTTTAATGTGCACACAATTAAAATATTATA [CACACA_site5172] | 9.21
AATGTACACGCACCCACACACAAACAAATATAAATA [CACACA_site7319] | 10.3
TTTATATTTATCCAAAGTACTTTTTAAAAACATACC [XGTACX_site4518] | 7.36

Reference: the supplement of paper PMC11417369
